Measurements reported in the supplement of paper PMC3724861.
The sample as a whole holds a higher share of hits than the screen did. The true hit rate is not given. Values without a mark were called inactive.

system: T1, Caupolican (Caup) homeodomain DNA-binding domain; assay: PBM E-score (8-mer, recovered from the published 9-mer minima) (E-score (dimensionless, -0.5 to 0.5)); Drosophila protein; higher = stronger relative binding preference, active = 0.31 or more
T1 sequence: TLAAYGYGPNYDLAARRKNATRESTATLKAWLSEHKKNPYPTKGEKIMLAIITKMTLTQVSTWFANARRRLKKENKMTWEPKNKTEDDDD
Protocol: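 Protein binding microarray (PBM): in vitro transcribed/translated Caupolican (Caup) homeodomain DNA-binding domain (residues 214-303) applied at 100 nM to a universal 8-mer PBM array (Agilent AMADID 015681). The 8-mer enrichment score (E-score, range -0.5 to 0.5) was computed, and each 9-mer score is the minimum E-score of its two constituent 8-mers. The E-score is the same for a 9-mer and its reverse complement; 0.31 is the stated binding threshold.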

Sequence	PBM E-score
ATGTCAAC	0.324 (active)
AGGTAAAT	0.153
GCGTGTTA	0.284
GCTTGGAC	-0.0623
ATGTATAA	0.344 (active)
CGTACAGC	0.00506
ACACGTCT	0.203
CATCTAGG	-0.0637
CGAAGGTC	-0.156
CCTTAAGG	-0.154
AGGACATC	0.233
ACTACATA	0.35 (active)
CTAGTACA	0.337 (active)
CGTAGGTC	-0.0431
ACAAGATC	0.258
GCTTCTGA	-0.0992
TAACTTCA	0.137
GCCCGTCC	-0.243
CAACAATC	0.258
TTAAACAA	0.23
GGGACAAC	0.178
CACAACAC	0.265
CACATGCC	0.0641

Sequence	PBM E-score
ATTTTACA	0.305
GACTTGGA	-0.0172
AATTGTAA	0.209
ACGTAATG	0.16
AACGATGT	0.35 (active)
AACGTGAG	-0.0335
GACAACAC	0.352 (active)
GATGTCGC	0.201
CTTAGACA	0.0709
GCCATCGA	-0.0979
CATGTATA	0.418 (active)
GAATCGGA	-0.0551
ATATGAAT	0.107
ATTGGGCG	-0.135
ATTACACA	≥ 0.332 (active)
CAGCTAGG	-0.046
ACTACACA	≥ 0.357 (active)
ACGACTTC	0.0231
GTATGACA	0.312 (active)
AGCGGTTA	-0.0759
CTGTCGTA	0.124
CGTCTAAG	-0.13
AACTTGTC	0.27

Sequence	PBM E-score
CGTGTAAC	0.321 (active)
CATTGACA	0.217
GTGTAATA	0.315 (active)
TGCGACAA	0.148
ATGTGTAG	0.193
CCTTCTAC	-0.131
GATATGGC	-0.0691
AGTCTAAG	0.0473
ACAACGTA	0.255
CTACACAC	0.175
AGTGTTAA	0.165
CCAGTAAC	-0.0237
ACGTAACA	0.263
AAGCATGC	0.122
ATATCGTC	0.107
GGATCCCA	-0.0305
CTATGTCA	0.307
CATGTAGG	0.356 (active)
ATATGTAG	0.297
AGCGAGCT	-0.108
ATGTGTCA	0.297
AGGTACAC	0.297
AACACGCT	0.267

Sequence	PBM E-score
ACCGTGCA	0.00395
ATATATCG	0.0746
AAACATTC	0.209
CTTATGTA	0.345 (active)
CGGGAACA	0.176
AGCAACAA	0.182
ATACAGGA	0.13
ACATGATA	0.413 (active)
CTATGACA	0.223
AAACGTGG	-0.051
CTGTCAAA	0.164
ACGTAATC	0.155
GGATGCTA	-0.0509
CGCATTGA	-0.0262
ATGTCTTA	0.284
ATCATGCG	0.0113
ACCGGCGA	-0.156
ACCGCGGA	-0.137
ACTTGTAC	0.407 (active)
ATGTTAGC	0.314 (active)
AACATATT	≥ 0.347 (active)
CAAGCTAG	-0.0491
AATTACAA	0.396 (active)

Sequence	PBM E-score
ATTGTACG	0.203
AGGAGTTG	0.0303
GGTAAACA	0.213
ACGTATTG	0.151
AGCGCAAG	-0.181
GCTTGTAC	0.38 (active)
AACACGTT	0.292
ACATCATA	0.318 (active)
AGGAACAG	0.0859
CGGTGTTC	0.157
AAGATGGC	-0.0976
TAACAGCA	0.145
ACTATGTG	0.131
GATACACA	0.241
GATGCCTA	0.0242
TCATATAA	0.184
AATACACC	0.292
AATGTCAG	0.197
CATGAACA	0.32 (active)
ACATGCGC	0.288
ATCAACAG	0.109
GATCAGGC	-0.0491
ACAACTCT	0.147

Sequence	PBM E-score
CTTTACAC	0.289
GTACATAA	0.361 (active)
CTGACATA	0.22
CCCATCCG	-0.202
CCTGTCAC	0.144
CTCTAAAG	-0.0918
CCCACCTA	-0.1
ACATGCAG	0.294
GCGCCCTA	-0.273
CCCATAGG	-0.163
CTAGGACA	0.241
CACTAATA	0.118
AACACAAT	≥ 0.319 (active)
GTACATGA	0.435 (active)
TGCGCTAA	0.0295
CAACTACA	0.287
GATCTGGC	-0.0642
AGAACAAG	0.329 (active)
AATGTTGT	0.368 (active)
ACATACAG	0.247
GCATGCAC	0.0682
CAGAACAG	0.0845
TAATGTGA	0.141

Sequence	PBM E-score
CGCATGCA	0.025
AAGATCGA	0.0302
GGTTGTAA	0.333 (active)
CGATTACG	0.101
CATGTGCA	0.119
CCTGTTCC	0.0821
GTGATTCA	0.0823
ATAACAGG	0.155
CCCATGCA	-0.119
CTGTATTA	0.159
CCTCCACA	-0.164
AGCGGGGG	-0.28
CGTAGTAA	0.145
CGTGTCAA	0.282
TGTAGACA	≥ 0.313 (active)
ATGTAATG	0.37 (active)
GTACATCA	0.383 (active)
ATGTAAAG	0.317 (active)
